From PubChem BioAssay
PTPN22 act: increases human PTPN22 phosphatase activity; Q9Y2R2; recombinant LYP, DiFMUP fluorescence; 0 = plate median, 100 = signal doubled; activation, % at 2 µM; hit rate 0.11% among 96,000;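 active = activation at 2 µM above a set limit, the mean plus 5 SD, cut at about 37% in these data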
Target sequence (Q9Y2R2 whole entry, looked up): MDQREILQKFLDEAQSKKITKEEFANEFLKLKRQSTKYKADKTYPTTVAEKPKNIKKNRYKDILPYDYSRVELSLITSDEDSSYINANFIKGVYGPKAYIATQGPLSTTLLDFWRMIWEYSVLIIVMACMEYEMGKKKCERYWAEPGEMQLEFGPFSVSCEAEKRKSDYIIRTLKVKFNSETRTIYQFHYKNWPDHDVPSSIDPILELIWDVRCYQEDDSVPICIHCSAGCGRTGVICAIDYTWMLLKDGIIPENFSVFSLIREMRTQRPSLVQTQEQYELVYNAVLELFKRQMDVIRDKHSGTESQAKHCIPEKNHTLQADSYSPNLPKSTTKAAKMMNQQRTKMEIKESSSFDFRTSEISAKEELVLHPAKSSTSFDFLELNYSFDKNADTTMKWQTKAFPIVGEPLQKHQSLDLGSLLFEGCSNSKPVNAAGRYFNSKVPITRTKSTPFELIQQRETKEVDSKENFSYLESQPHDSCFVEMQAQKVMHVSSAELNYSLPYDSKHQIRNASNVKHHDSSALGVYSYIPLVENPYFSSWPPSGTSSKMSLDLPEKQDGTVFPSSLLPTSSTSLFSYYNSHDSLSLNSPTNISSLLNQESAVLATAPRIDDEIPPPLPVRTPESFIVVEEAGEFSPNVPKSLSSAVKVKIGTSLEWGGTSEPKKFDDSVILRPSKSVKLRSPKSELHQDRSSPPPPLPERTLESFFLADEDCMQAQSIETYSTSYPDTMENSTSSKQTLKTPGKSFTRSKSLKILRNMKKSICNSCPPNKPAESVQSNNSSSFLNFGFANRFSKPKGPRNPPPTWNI
LYP inh 2: inhibitors of human LYP (PTPN22) phosphatase | Q9Y2R2 | recombinant LYP catalytic domain, DiFMUP fluorescence | inhibition, % at 2 µM | hit rate 0.21% among 96,000 | AID 640;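 active = inhibition at 2 µM at or above a set limit, the screen mean plus 3 SD, cut at about 24% in these data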;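 also: 0% = DMSO with enzyme and 100% = enzyme fully blocked by orthovanadate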
Measles CPE: protection of cells from measles virus | Measles virus-infected cells, CPE protection, absorbance | protection (pct of control), % at 4 µM | hit rate 1.5% among 140,000; in the data active = protection mostly above about 24%, no sharp cut-off; inactive = mostly below about 26%
PTPN22 act conf: confirmation of human LYP phosphatase activators; 100 tested, under 10 active; activation, % at 2 µM; Recombinant LYP, DIFMUP fluorescence, activation; zero set by plate's median compound well; shares compounds with PTPN22 act; AID 1031; call rule not given here
* marks the source's active call; other numbers are inactive results; nt = no result shown. Most compounds without a hit are left out; they make up all but 1.7% or so of the library.

SMILES	PTPN22 act	LYP inh 2	Measles CPE	others
O=C(OCC(=O)N1c2ccccc2Sc2ccccc21)C1CC(=O)N(Cc2ccco2)C1 (stereo not given)	11.6	-13.6	29.4
Clc1ccc(-c2nnn(Cc3nc4ccccc4s3)n2)cc1	-2.0	1.4	12.9
O=C(CSc1nnc2ccccn12)Nc1nsc(-c2ccccc2)n1	nt	nt	27.0*
Cc1nn(C2CCS(=O)(=O)C2)c(Cl)c1/C=C/C(=O)OCC(=O)c1c[nH]c2ccccc12 (stereo not given)	nt	nt	4.4
CN(C)Cc1nc2c(c(=O)[nH]1)C1(CCCCC1)Cc1ccccc1-2	-2.2	1.5	2.1
Cc1ccc(CSC2=Nc3ccccc3C3=NC(CC(=O)NCc4ccco4)C(=O)N23)cc1 (stereo not given)	-19.5	24.3*	7.9
COc1ccc(C(=O)N2CCc3cc(OC)c(OC)cc3C2c2cccc([N+](=O)[O-])c2)cc1OC (stereo not given)	39.4*	-34.6	6.9	PTPN22 act conf=-7.7
O=C(c1cc(-c2ccccn2)nc2c(Cl)cccc12)N1CCN(S(=O)(=O)c2ccccc2)CC1	nt	nt	8.3
Nc1nc(C2CCCCC2)cs1	-7.2	8.3	6.8
O=C(c1cc(-c2ccccn2)nc2c(Cl)cccc12)N1CCN(C(=O)C2CCCO2)CC1 (stereo not given)	44.6*	-45.7	13.5	PTPN22 act conf=-3.2
COc1c2ccoc2nc2c(OC)c(OCC(O)C(C)(C)O)ccc12 (stereo not given)	6.4	-3.2	2.3
CC1=C(C(N)=O)C(c2cccnc2)n2nc(SCc3ccccc3Cl)nc2N1 (stereo not given)	46.4*	-48.4	8.1	PTPN22 act conf=3.1
O=C(Cc1c2ccccc2nc2ccccc12)c1ccccc1	nt	nt	20.3*
Cc1cc(C)c(C#N)c(SCC(=O)Nc2ccc3c(c2)OCO3)n1	-1.5	5.2	23.8
Cc1ccc(-n2c(C)cc(C(=O)COC(=O)C3=NNC(=O)CC3)c2C)cc1	0.5	-1.9	29.2*
Cc1cs/c(=N/C(=S)Nc2ccccc2)n1C	nt	nt	18.5
CC(OC(=O)c1cc(S(=O)(=O)Nc2ccc(F)cc2)ccc1Cl)C(=O)Nc1ccc2c(c1)OCCO2 (stereo not given)	nt	nt	5.5
O=C(Nc1ccccc1)c1cc(S(=O)(=O)N2CCOCC2)cs1	-1.5	4.4	17.9
c1coc(-c2nc3ccccc3nc2-c2ccco2)c1	nt	nt	40.6*
Cc1ccc(CSC2=CS(=O)(=O)c3ccccc3N2)cc1	0.0	-2.5	9.9
CCOC(=O)c1c(C)[nH]c(C(=O)C(C)OC(=O)c2cccc(OCc3c(C)noc3C)c2)c1C (stereo not given)	-4.0	3.8	76.5*
CCOC(O)[C@H]1N[C@@H](c2ccc(Cl)cc2)[C@@H]([N+](=O)[O-])[C@@H]1c1ccccc1 (stereo not given in full)	nt	nt	3.6
Cc1sc(NC(=O)c2ccco2)c(C(c2cccnc2)N2CCN(c3ccc(F)cc3)CC2)c1C (stereo not given)	nt	nt	1.5
CC(NS(C)(=O)=O)C(c1cccs1)N1CCN(Cc2ccccc2)CC1 (stereo not given)	nt	nt	30.8*
CCOC(=O)/C=c1\s/c(=C\c2ccccc2C)c(=O)n1CC(=O)NCc1ccc2c(c1)OCO2	nt	nt	6.7
SMILES	PTPN22 act	LYP inh 2	Measles CPE	others
O=C(Nc1ccccc1Cc1ccccc1)c1ccccc1NS(=O)(=O)c1ccc(Cl)s1	nt	nt	3.0
NC(=O)C1c2ccccc2CSc2ccccc21 (stereo not given)	7.2	-5.0	7.0
O=c1c2c(ncn2C2CCCC2)n(Cc2ccccc2)c(=O)n1CCOc1ccccc1	nt	nt	11.5
COc1cccc(S(=O)(=O)NCc2ccc3c(c2)OCO3)c1	-8.0	7.2	12.2
CC1CCC(NC(=O)Nc2cccs2)CC1 (stereo not given)	-4.7	4.0	5.5
O=C(Cn1cnc2c(nnn2Cc2ccccc2)c1=O)N1CCCc2ccccc21	nt	nt	11.2
Cc1nc(=O)cc(-c2ccccc2)n1-c1ccccc1	0.5	-2.0	36.3*
CCC(C)(C)C(=O)Nc1ncc(S(=O)(=O)c2ccc([N+](=O)[O-])cc2)s1	5.0	-3.3	52.5*
CC(=O)c1cnn(-c2cc(Oc3cccc(C)c3)ncn2)c1C	-4.5	7.1	51.0*
O=C(NCCc1ccccc1)c1cc(S(=O)(=O)N2CCOCC2)ccc1F	-5.9	4.4	18.2
CCNC(=O)C(Sc1ccccc1)c1ccccc1 (stereo not given)	-8.0	9.4	29.6*
CCCc1[nH]nc2c1C(c1ccncc1)C(C#N)=C(N)O2 (stereo not given)	4.3	-6.9	10.2
CCc1ccccc1NC(=O)C(CC)Sc1nc2cc3c(cc2c(=O)n1Cc1ccco1)OCO3 (stereo not given)	-15.2	12.8	7.1
Cc1ccc(-c2nnc(Sc3nc4ccccc4o3)c3ccccc23)cc1	-8.1	10.4	9.3
O=C(CN1CCCCC1)Nc1ccccc1	2.3	-3.1	30.3*
COC(=O)C1CCN(C(=O)c2sc3nc(-c4ccc(F)cc4)cn3c2C)CC1	-5.3	1.3	39.4*
CCCc1nn(C)c2c1C(c1ccncc1)C(C#N)=C(N)O2 (stereo not given)	56.7*	-57.0	39.8*	PTPN22 act conf=-1.9
Cc1c(N=C2NC(=O)C(CC(=O)Nc3ccccc3)S2)c(=O)n(-c2ccccc2)n1C (stereo not given)	3.8	-9.4	37.9*
COCCN(Cc1cc2cccc(C)c2n2nnnc12)C(=O)C(F)(F)F	10.4	-12.0	3.6
COc1cc(C2C(C(C)=O)=C(O)C(=O)N2CCN2CCOCC2)ccc1O (stereo not given)	8.7	-8.3	9.8
Cc1c(C(=O)O)sc(=S)n1-c1ccc(Cl)cc1	4.3	-0.7	4.4
COc1cc(-c2nnc(SCc3cc(=O)oc4cc(O)c(O)cc34)o2)cc(OC)c1OC	-31.9	30.9*	13.8
CCCn1c(SCC(=O)NC23CC4CC(CC(C4)C2)C3)n[nH]c1=O	21.5	-17.5	27.8
O=C1/C(=C/c2cccnc2)Oc2cc(OS(=O)(=O)c3ccc(F)cc3)ccc21	-4.3	5.9	20.4
CCOc1ccccc1N1CCN(C(=O)c2cc(C)oc2C)CC1	nt	nt	9.3
SMILES	PTPN22 act	LYP inh 2	Measles CPE	others
N#C/C(=C(/O)CN1CCN(c2ccccc2F)CC1)c1nc(-c2ccc(Cl)cc2)cs1	0.4	4.1	4.6
C#CCn1c(S(=O)(=O)Cc2ccc(F)cc2)nc(-c2ccccc2)c1-c1ccccc1	45.3*	-48.9	52.2*	PTPN22 act conf=-6.6
CC(NC(=O)c1ccco1)C(c1cccs1)N1CCOCC1 (stereo not given)	3.4	-4.1	7.1
CCOC(=O)Nc1cc(C(=O)OC)ccc1C	12.7	-13.1	32.6*
CCNC(=S)NNC(=O)c1ccccc1Cl	nt	nt	4.4
COc1cccc2cc(-c3csc(CCn4nc(C)cc4C)n3)c(=O)oc12	-2.1	2.2	6.0
COC(=O)c1cc(Br)c(=O)n(CCN(C(C)C)C(C)C)c1	-6.2	3.4	23.1
O=C(COc1ccc(Cl)cc1Cl)NCc1ccncc1	1.5	-1.5	23.7
O=C(NC1CC2CCCC(C1)N2Cc1ccco1)NC12CC3CC(CC(C3)C1)C2 (stereo not given)	1.6	-3.9	4.7
Cc1cccc2sc(NC(=O)CSCc3ccccc3)nc12	8.1	-8.9	36.3
O=C(CC(CC(=O)c1ccccc1)C(=O)O)c1ccccc1	-3.2	4.7	4.3
CCC(=O)N1CCc2cc(Br)cc(S(=O)(=O)CCC(=O)NCC3CCCO3)c21 (stereo not given)	48.6*	-43.5	20.8	PTPN22 act conf=-3.2
